Data: publication PMC7862700, “An all-to-all approach to the identification of sequence-specific readers for epigenetic DNA modifications on cytosine”

Legend:
Assay in all cases: DAPPL (digital affinity profiling via proximity ligation, sequencing); 10 mM Tris-HCl pH 7.5, 50 mM NaCl, 1 mM DTT, 4% glycerol, room temperature, 30 min; GST-TFs on glutathione beads, 16-mer random dsDNA library, 0.1% formaldehyde crosslink after washing; high values mean tight binding
FLI1 = molecular target: T1, FLI1 (Homo sapiens, UniProt Q01543 1-452); conditions: protein: recombinant; tags: N-terminal GST; dsDNA, one strand shown
T1 sequence: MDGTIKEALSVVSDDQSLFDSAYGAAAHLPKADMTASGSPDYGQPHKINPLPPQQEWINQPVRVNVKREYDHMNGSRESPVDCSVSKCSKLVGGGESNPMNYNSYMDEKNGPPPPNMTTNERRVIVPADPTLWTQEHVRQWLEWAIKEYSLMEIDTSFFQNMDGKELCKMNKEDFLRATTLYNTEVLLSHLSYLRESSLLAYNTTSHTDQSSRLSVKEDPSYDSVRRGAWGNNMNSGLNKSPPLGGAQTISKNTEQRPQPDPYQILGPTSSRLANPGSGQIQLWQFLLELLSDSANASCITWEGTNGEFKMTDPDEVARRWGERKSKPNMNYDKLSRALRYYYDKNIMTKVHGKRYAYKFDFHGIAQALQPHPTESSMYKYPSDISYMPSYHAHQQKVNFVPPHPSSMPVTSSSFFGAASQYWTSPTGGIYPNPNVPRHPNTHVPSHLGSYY
Procedure, shortened: (§1)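 A tag-only sample was pooled with DNA-barcoded human transcription factors that had been expressed in yeast as GST fusions and captured on glutathione beads. The pools were incubated for 30 min at room temperature with 200 nmole of a random double-stranded 16-mer DNA library in Tris/NaCl/DTT/glycerol buffer, then washed, crosslinked with 0.1% formaldehyde, proximity-ligated (BsaI/T4 ligase, 1 h, 37 °C), PCR-amplified and sequenced on an Illumina NextSeq500. Binding signal is each hexamer's read frequency for a factor divided by its frequency for the tag-only sample.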

ELK1 = molecular target: T2, ELK1 (Homo sapiens, UniProt P19419 1-428); conditions: protein: recombinant; tags: N-terminal GST; dsDNA, one strand shown
T2 sequence: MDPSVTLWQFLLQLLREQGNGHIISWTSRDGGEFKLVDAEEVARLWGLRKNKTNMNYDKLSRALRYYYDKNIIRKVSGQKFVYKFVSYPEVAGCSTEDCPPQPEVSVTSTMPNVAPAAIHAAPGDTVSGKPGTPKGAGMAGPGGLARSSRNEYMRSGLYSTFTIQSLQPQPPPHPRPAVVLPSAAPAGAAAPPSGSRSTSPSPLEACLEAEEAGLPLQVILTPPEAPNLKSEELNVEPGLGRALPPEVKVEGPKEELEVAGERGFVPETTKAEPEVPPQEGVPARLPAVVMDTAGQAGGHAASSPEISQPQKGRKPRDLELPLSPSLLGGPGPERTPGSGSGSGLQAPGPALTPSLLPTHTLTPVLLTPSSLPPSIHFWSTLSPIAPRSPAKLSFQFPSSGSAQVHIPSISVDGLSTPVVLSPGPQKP
Procedure, shortened: as §1

GABPA = molecular target: T3, GABPA (Homo sapiens, UniProt Q06546 1-454); conditions: protein: recombinant; tags: N-terminal GST; dsDNA, one strand shown
T3 sequence: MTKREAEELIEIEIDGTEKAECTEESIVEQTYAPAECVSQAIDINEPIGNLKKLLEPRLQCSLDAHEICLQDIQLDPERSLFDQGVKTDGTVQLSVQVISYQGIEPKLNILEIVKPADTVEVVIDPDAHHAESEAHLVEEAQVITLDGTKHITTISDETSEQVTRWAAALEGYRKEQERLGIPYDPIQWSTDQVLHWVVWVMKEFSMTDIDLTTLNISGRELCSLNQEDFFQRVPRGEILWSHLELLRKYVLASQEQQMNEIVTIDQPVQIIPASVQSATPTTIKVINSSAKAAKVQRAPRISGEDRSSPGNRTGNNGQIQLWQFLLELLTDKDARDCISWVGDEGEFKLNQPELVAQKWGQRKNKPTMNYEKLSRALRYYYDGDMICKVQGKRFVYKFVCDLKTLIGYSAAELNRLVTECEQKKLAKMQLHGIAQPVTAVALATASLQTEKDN
Procedure, shortened: as §1

ELF1 = ELF1 (Homo sapiens, UniProt P32519 1-619); conditions: protein: recombinant; tags: N-terminal GST; dsDNA, one strand shown
ELF1, sequence (P32519 whole entry): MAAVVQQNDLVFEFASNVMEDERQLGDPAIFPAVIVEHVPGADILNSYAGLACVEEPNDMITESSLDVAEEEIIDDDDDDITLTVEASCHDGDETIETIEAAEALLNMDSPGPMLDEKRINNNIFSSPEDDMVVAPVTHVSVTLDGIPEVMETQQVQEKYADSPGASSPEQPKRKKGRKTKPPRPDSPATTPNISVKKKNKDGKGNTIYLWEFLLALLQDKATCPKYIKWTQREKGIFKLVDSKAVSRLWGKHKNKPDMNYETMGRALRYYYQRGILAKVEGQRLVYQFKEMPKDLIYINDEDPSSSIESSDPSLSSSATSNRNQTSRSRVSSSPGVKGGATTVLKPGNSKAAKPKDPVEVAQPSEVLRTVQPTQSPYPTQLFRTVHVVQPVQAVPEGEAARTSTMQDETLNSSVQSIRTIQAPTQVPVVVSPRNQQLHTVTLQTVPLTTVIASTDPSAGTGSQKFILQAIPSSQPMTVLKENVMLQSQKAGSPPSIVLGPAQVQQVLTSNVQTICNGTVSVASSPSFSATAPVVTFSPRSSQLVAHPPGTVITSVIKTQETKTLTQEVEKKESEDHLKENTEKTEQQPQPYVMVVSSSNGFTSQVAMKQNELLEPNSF
Procedure, shortened: as §1

EHF = molecular target: T4, EHF (Homo sapiens, UniProt Q9NZC4 1-300); conditions: protein: recombinant; tags: N-terminal GST; dsDNA, one strand shown
T4 sequence: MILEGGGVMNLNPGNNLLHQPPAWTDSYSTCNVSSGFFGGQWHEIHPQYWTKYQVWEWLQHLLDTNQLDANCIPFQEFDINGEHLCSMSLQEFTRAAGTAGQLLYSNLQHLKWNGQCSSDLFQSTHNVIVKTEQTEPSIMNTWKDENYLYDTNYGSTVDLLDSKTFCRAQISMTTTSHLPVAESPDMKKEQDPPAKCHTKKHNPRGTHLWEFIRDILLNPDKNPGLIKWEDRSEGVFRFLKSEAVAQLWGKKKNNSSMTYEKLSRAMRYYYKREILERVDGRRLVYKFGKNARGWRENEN
Procedure, shortened: as §1

SPI1 = SPI1 (Homo sapiens, UniProt P17947 1-270); conditions: protein: recombinant; tags: N-terminal GST; dsDNA, one strand shown
Procedure, shortened: as §1

SPIB = SPIB (Homo sapiens, UniProt Q01892 1-262); conditions: protein: recombinant; tags: N-terminal GST; dsDNA, one strand shown
SPIB, sequence (Q01892 whole entry): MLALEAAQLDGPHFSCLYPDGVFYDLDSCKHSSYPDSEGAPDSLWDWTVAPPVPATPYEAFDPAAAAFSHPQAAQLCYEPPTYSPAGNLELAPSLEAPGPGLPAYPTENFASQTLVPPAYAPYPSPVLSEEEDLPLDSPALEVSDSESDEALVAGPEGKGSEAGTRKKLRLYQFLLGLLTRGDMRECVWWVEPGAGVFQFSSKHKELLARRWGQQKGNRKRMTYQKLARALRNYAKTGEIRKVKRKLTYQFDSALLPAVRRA
Procedure, shortened: as §1

ELK3 = molecular target: T5, ELK3 (Homo sapiens, UniProt P41970 1-407); conditions: protein: recombinant; tags: N-terminal GST; dsDNA, one strand shown
T5 sequence: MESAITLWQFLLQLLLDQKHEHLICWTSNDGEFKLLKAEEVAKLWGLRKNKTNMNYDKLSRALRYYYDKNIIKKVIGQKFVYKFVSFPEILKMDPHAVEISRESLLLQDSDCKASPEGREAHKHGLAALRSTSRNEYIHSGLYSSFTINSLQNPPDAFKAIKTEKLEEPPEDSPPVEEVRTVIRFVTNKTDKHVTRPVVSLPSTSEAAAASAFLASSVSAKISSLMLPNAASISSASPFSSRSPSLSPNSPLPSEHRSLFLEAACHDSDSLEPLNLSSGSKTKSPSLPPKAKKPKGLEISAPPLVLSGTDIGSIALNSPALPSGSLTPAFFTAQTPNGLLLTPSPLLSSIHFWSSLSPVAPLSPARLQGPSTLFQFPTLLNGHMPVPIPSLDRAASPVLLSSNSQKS
Procedure, shortened: as §1

ETV5 = ETV5 (Homo sapiens, UniProt P41161 1-510); conditions: protein: recombinant; tags: N-terminal GST; dsDNA, one strand shown
ETV5, sequence (P41161 whole entry): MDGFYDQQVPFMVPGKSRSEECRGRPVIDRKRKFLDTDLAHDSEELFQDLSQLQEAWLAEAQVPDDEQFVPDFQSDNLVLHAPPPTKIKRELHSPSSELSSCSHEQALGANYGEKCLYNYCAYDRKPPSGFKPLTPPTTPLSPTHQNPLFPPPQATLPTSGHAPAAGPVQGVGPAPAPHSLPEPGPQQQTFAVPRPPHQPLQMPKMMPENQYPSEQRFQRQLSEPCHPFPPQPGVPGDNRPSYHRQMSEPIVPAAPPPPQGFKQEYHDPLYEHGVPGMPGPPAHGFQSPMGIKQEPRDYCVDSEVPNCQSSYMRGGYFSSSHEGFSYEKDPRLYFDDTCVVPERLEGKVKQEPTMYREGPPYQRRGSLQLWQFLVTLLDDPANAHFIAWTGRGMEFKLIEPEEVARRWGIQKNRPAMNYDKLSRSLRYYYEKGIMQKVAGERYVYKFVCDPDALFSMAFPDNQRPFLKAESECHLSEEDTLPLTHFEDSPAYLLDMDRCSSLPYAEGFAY
Procedure, shortened: as §1

HSF1 = HSF1 (Homo sapiens, UniProt Q00613 1-529); conditions: protein: recombinant; tags: N-terminal GST; chain copies: 3; dsDNA, one strand shown
HSF1, sequence (Q00613 whole entry): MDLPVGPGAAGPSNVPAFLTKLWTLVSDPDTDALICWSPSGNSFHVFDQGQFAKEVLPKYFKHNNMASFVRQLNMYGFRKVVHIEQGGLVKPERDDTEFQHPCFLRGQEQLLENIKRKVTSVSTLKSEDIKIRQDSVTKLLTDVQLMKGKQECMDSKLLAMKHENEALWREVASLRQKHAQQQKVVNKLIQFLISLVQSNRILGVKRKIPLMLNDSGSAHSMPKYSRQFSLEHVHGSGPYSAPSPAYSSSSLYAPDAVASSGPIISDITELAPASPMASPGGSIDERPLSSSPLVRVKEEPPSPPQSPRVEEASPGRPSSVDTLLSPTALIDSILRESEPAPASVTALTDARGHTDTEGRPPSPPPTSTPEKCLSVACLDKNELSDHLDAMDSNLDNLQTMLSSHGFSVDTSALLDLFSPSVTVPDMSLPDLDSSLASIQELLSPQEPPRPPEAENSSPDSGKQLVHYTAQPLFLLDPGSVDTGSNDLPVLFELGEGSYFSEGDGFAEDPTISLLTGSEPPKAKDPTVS
Procedure, shortened: as §1

ELF4 = ELF4 (Homo sapiens, UniProt Q99607 1-663); conditions: protein: recombinant; tags: N-terminal GST; dsDNA, one strand shown
ELF4, sequence (Q99607 whole entry): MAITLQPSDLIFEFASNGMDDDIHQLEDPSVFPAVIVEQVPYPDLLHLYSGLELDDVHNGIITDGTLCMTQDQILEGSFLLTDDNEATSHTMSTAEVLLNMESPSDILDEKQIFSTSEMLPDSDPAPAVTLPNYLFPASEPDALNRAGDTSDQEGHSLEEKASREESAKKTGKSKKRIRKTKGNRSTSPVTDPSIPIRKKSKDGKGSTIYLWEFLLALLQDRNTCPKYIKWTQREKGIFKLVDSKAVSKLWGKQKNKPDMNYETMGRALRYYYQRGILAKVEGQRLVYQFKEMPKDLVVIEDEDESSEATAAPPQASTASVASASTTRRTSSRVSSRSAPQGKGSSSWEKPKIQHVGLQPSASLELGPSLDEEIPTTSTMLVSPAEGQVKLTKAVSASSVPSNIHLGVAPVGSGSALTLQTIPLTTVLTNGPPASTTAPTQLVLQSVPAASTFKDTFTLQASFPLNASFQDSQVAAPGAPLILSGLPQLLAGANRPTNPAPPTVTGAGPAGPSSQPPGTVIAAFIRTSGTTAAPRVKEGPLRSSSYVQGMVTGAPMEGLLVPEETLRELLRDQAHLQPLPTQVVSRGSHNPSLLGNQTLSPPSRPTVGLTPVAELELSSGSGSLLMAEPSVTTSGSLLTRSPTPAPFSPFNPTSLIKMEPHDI
Procedure, shortened: as §1

ELK4 = molecular target: T6, ELK4 (Homo sapiens, UniProt P28324-2 1-405); conditions: protein: recombinant; tags: N-terminal GST; dsDNA, one strand shown
T6 sequence: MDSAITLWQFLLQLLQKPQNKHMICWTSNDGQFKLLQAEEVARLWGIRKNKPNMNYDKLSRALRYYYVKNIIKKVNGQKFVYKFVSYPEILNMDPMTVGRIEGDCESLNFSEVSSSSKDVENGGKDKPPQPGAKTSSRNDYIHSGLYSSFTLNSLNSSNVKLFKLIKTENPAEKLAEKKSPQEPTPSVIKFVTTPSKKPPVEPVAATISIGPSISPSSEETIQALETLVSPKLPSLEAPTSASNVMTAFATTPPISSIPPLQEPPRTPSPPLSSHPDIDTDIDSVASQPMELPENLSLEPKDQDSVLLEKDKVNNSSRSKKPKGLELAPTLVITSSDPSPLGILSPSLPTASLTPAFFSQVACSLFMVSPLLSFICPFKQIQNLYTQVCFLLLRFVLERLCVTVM
Procedure, shortened: as §1

FEV = molecular target: T7, FEV (Homo sapiens, UniProt Q99581 1-238); conditions: protein: recombinant; tags: N-terminal GST; dsDNA, one strand shown
T7 sequence: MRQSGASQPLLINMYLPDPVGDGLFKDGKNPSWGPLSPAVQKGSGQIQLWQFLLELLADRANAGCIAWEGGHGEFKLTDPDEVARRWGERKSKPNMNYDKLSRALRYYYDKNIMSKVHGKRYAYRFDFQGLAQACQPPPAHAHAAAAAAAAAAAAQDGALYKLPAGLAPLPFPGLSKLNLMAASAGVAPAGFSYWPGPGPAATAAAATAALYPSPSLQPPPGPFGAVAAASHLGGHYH
Procedure, shortened: as §1

ELF3 = molecular target: T8, ELF3 (Homo sapiens, UniProt P78545 1-371); conditions: protein: recombinant; tags: N-terminal GST; dsDNA, one strand shown
T8 sequence: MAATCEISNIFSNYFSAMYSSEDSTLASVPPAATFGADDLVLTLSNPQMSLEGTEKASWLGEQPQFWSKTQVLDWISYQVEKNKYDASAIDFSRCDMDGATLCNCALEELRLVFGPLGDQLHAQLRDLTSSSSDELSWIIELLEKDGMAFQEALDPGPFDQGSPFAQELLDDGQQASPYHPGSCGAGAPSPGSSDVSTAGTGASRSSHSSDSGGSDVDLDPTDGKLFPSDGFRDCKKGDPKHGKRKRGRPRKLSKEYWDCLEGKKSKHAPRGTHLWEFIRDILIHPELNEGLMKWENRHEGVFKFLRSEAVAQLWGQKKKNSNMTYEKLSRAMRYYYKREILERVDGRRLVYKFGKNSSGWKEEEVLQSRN
Procedure, shortened: as §1

ERG = molecular target: T9, ERG (Homo sapiens, UniProt P11308 1-479); conditions: protein: recombinant; tags: N-terminal GST; dsDNA, one strand shown
T9 sequence: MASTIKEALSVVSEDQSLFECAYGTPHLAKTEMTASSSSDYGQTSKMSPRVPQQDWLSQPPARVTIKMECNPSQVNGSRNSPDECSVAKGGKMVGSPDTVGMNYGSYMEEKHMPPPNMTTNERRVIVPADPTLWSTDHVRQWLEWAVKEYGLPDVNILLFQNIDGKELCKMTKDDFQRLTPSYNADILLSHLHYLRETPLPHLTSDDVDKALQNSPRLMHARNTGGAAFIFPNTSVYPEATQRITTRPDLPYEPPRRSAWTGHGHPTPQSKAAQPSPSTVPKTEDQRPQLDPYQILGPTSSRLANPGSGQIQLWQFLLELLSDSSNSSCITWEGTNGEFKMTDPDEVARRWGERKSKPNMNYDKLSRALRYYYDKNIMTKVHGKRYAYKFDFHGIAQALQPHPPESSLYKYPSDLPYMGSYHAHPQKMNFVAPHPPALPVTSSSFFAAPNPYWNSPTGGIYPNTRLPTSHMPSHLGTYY
Procedure, shortened: as §1

CRX = CRX (Homo sapiens, UniProt O43186 1-299); conditions: protein: recombinant; tags: N-terminal GST; dsDNA, one strand shown
CRX, sequence (O43186 whole entry): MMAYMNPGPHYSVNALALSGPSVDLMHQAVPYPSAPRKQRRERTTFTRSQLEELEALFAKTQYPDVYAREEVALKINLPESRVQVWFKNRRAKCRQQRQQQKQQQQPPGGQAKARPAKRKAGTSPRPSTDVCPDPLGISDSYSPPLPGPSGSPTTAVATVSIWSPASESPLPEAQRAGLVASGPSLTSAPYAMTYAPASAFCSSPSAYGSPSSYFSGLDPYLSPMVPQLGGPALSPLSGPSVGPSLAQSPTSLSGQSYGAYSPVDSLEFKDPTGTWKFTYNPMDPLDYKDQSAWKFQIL
Procedure, shortened: as §1

ETV1 = ETV1 (Homo sapiens, UniProt P50549 1-477); conditions: protein: recombinant; tags: N-terminal GST; dsDNA, one strand shown
ETV1, sequence (P50549 whole entry): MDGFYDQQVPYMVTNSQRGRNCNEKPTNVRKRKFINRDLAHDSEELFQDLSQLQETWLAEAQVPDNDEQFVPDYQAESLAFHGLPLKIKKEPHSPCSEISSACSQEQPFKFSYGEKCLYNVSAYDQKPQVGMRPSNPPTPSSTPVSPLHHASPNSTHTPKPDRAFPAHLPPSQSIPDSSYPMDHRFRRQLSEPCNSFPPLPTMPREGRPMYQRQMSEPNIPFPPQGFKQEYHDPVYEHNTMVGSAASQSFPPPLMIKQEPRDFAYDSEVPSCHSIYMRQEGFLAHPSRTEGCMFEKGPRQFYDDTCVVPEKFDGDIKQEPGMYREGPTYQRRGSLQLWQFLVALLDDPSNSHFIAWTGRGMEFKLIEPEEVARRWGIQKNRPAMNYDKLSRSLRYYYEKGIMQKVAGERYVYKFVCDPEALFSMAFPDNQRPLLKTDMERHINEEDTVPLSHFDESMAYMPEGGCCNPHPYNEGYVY
Procedure, shortened: as §1

Row | Sequence | binding signal (FLI1) | binding signal (ELK1) | binding signal (GABPA) | binding signal (ELF1) | binding signal (EHF) | binding signal (SPI1) | binding signal (SPIB) | binding signal (ELK3) | binding signal (ETV5) | binding signal (HSF1) | binding signal (ELF4) | binding signal (ELK4) | binding signal (FEV) | binding signal (ELF3) | binding signal (ERG) | binding signal (CRX) | binding signal (ETV1)
1 | CGATGA | 1.01 fold enrichment (6-mer frequency, TF over GST control) | 1.09 fold enrichment (6-mer frequency, TF over GST control) | 1.05 fold enrichment (6-mer frequency, TF over GST control) | 1.11 fold enrichment (6-mer frequency, TF over GST control) | 1.08 fold enrichment (6-mer frequency, TF over GST control) | 1.06 fold enrichment (6-mer frequency, TF over GST control) | 1.01 fold enrichment (6-mer frequency, TF over GST control) | 1.09 fold enrichment (6-mer frequency, TF over GST control) | 1.05 fold enrichment (6-mer frequency, TF over GST control) | 1.02 fold enrichment (6-mer frequency, TF over GST control) | 1.06 fold enrichment (6-mer frequency, TF over GST control) | 1.01 fold enrichment (6-mer frequency, TF over GST control) | – | – | – | – | –
2 | ACATCG | 1.03 fold enrichment (6-mer frequency, TF over GST control) | 1.01 fold enrichment (6-mer frequency, TF over GST control) | – | 1.06 fold enrichment (6-mer frequency, TF over GST control) | 1.15 fold enrichment (6-mer frequency, TF over GST control) | 1.03 fold enrichment (6-mer frequency, TF over GST control) | 1.1 fold enrichment (6-mer frequency, TF over GST control) | 1.09 fold enrichment (6-mer frequency, TF over GST control) | 1.04 fold enrichment (6-mer frequency, TF over GST control) | 1.01 fold enrichment (6-mer frequency, TF over GST control) | 1.09 fold enrichment (6-mer frequency, TF over GST control) | 1.13 fold enrichment (6-mer frequency, TF over GST control) | 1.01 fold enrichment (6-mer frequency, TF over GST control) | 1.04 fold enrichment (6-mer frequency, TF over GST control) | – | – | –
3 | AAGCGA | 1.02 fold enrichment (6-mer frequency, TF over GST control) | 1.02 fold enrichment (6-mer frequency, TF over GST control) | – | 1.06 fold enrichment (6-mer frequency, TF over GST control) | 1.19 fold enrichment (6-mer frequency, TF over GST control) | 1.07 fold enrichment (6-mer frequency, TF over GST control) | 1 fold enrichment (6-mer frequency, TF over GST control) | 1.07 fold enrichment (6-mer frequency, TF over GST control) | 1.04 fold enrichment (6-mer frequency, TF over GST control) | 1.04 fold enrichment (6-mer frequency, TF over GST control) | 1.09 fold enrichment (6-mer frequency, TF over GST control) | 1.06 fold enrichment (6-mer frequency, TF over GST control) | 1.04 fold enrichment (6-mer frequency, TF over GST control) | 1.08 fold enrichment (6-mer frequency, TF over GST control) | 1.11 fold enrichment (6-mer frequency, TF over GST control) | 1.09 fold enrichment (6-mer frequency, TF over GST control) | 1 fold enrichment (6-mer frequency, TF over GST control)
